Source: PubChem BioAssay (NCI)
Compounds without any hit were thinned out: in the full panel of roughly 83,000, 20% have a hit.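 In brief: 96-well plates, 48 h treatment, single concentration, percent growth endpoint.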 Unmarked numbers belong to inactive results. Active and inactive are the calls of the source. Rule for the calls: active = growth percent below 10; inactive = the rest.

Experiments:
Assay in all cases: NCI-60 one-dose screen, 48 h (100 = growth as untreated, 0 = no growth, -100 = all killed)
Details in all cases: 10 µM
[1] = tested on: HCT-15 colon
[2] = tested on: HT29 colon
[3] = tested on: SNB-75 CNS
[4] = tested on: SNB-19 CNS
[5] = tested on: U251 CNS
[6] = tested on: SK-MEL-5 melanoma
[7] = tested on: UACC-62 melanoma
[8] = tested on: LOX IMVI melanoma
[9] = tested on: SK-MEL-28 melanoma
[10] = tested on: PC-3 prostate

| Structure (SMILES) | growth [1] | growth [2] | growth [3] | growth [4] | growth [5] | growth [6] | growth [7] | growth [8] | growth [9] | growth [10] |
| --- | --- | --- | --- | --- | --- | --- | --- | --- | --- | --- |
| O=C1c2ccccc2-c2c1c1cccnc1c(=O)n2C[C@H](O)CO | 62.8% | 57.7% | 63.9% | 59.2% | 46.8% | 50.9% | 51% | 36.3% | 87.9% | – |
| Fc1ccc2[nH]cc(-c3nc(-c4ccsc4)cs3)c2c1 | 91.4% | 100% | 92.2% | 109% | 93.7% | 89.2% | 88.5% | 86.7% | 108% | – |
| COc1ccc2nc(Cl)c(Cn3nnc(Cc4ccccc4)n3)cc2c1 | 36.5% | 27.4% | 57.1% | 58% | 53.2% | -47.2% (active) | 35.1% | 42.9% | 47.5% | – |
| O=C(CCCNC(=O)c1nc(-c2ccccc2)n(-c2ccccc2)n1)NO | 104% | 90.1% | 107% | 98.1% | 94.6% | 104% | 102% | 97.9% | 109% | – |
| COc1ccc(C2CC(c3cc(OC)c(OC)c(OC)c3)=NN2)cc1 (stereo unspecified) | 36.2% | 29.9% | 68.5% | 68.3% | 26.2% | 81.4% | 67% | 43.9% | 113% | – |
| COCCn1cc(-c2nc(-c3cccnc3)cs2)c2cc(F)ccc21 | 76.4% | 72.3% | 94.4% | 97.3% | 90.2% | 82.9% | 89.2% | 90.7% | 97.2% | – |
| c1cnc2[nH]cc(-c3nc(-c4ccsc4)cs3)c2c1 | 86.1% | 104% | 90.7% | 102% | 90.4% | 81.6% | 96.2% | 96.2% | 122% | – |
| CCNc1nc(C(F)(F)F)nc2c1sc(=S)n2-c1ccccc1 | 94.7% | 88.8% | 99.2% | 107% | 93.3% | 87.6% | 93.9% | 88.6% | 112% | – |
| N#Cc1cnn(C(=O)c2nn(-c3ccc(Cl)cc3)cc2O)c1N | 18.1% | 29.1% | 32.4% | 32.5% | 22% | 14.8% | 5.76% (active) | 8.92% (active) | 56.1% | – |
| COc1ccc(-c2cc(-c3cc(OC)ccc3OC)nc(N)c2C#N)cc1 | 51.2% | 60.7% | 16.3% | 48.8% | 61.2% | 63% | 42.3% | 58.6% | 88.5% | – |
| COc1cc(N)c2ncccc2c1SC | 112% | – | 91% | 99% | 102% | 107% | 110% | 93.1% | 106% | 101% |
| CC(C)c1ccc(C(C)C(=O)N(CC2=C(C(C)c3ccccn3)c3ccccc3C2)C(C)C)cc1 (stereo unspecified) | 30.3% | – | 49.3% | 58.2% | 36% | 30.2% | 53.4% | 31.1% | 79.7% | 17.9% |
| COc1cc(/C=C2\CCCC3=C2N=C2SC(C)=CN2C3c2cc(OC)c(OC)c(OC)c2)cc(OC)c1OC (stereo unspecified) | -65.4% (active) | -49.1% (active) | 59.4% | 52.7% | – | -71.6% (active) | – | -70.4% (active) | -51.6% (active) | 44.5% |
| CC1=CC2C(C(O)CC3(C)C2CC(C)C32OCOC23COCO3)C2(C)C/C(=C/O)C(=O)C=C12 (stereo unspecified) | -24.2% (active) | 3.89% (active) | 100% | 56% | – | – | 30.4% | -60.9% (active) | 66.3% | 31.7% |
| CC(C)(C)c1ccc(S(=O)(=O)N[C@H]2CC[C@H]3[C@@H]4CCc5cc(O)c([N+](=O)[O-])cc5[C@H]4CC[C@]23C)cc1 | 87.9% | 70% | 5.54% (active) | – | – | 83.5% | 84.2% | – | 77% | 47.4% |
| C/C=C/C1=CN2C(=O)c3cc(OC4OC(C)C(NC)C(C)(O)C4O)c(C)c(O)c3N=C[C@@H]2C1 (stereo partly specified) | 4.24% (active) | 5.18% (active) | – | 9.3% (active) | 5.6% (active) | -62.2% (active) | -90.8% (active) | -21.4% (active) | -37.2% (active) | 3.42% (active) |

| Structure (SMILES) | growth [1] | growth [2] | growth [3] | growth [4] | growth [5] | growth [6] | growth [7] | growth [8] | growth [9] | growth [10] |
| --- | --- | --- | --- | --- | --- | --- | --- | --- | --- | --- |
| COc1ccc(/C=C2\CCCC3=C2N=C2SC(C)=CN2C3c2ccc(OC)cc2)cc1 (stereo unspecified) | 102% | 104% | 97.7% | 100% | – | 92.3% | – | 91.5% | 96.2% | 99.9% |
| O=c1c(Br)ccc(Br)cc1Br | -32.8% (active) | -41.6% (active) | – | 86.6% | – | 32.4% | -5.1% (active) | -76.9% (active) | -53.4% (active) | -24.7% (active) |
| C[C@]12CC[C@@H]3c4ccc(OS(=O)(=O)O)cc4CC[C@H]3[C@@H]1CC[C@@H]2NS(=O)(=O)c1ccc(-c2ccccc2)cc1 | 52.6% | 50% | 75.6% | 89.6% | – | 67.4% | 79.1% | – | 95.8% | 41% |
| C[n+]1c2ccccc2nc2ccccc21 | 21.3% | 21.2% | 22.8% | – | 4.11% (active) | 3.8% (active) | -34.3% (active) | -36.5% (active) | -2.36% (active) | 7.71% (active) |
| NS(=O)(=O)Oc1ccc(NC(=O)C2CCCCCC2)cc1 | 100% | – | 96.1% | 101% | 100% | 101% | 99.7% | 98.8% | 104% | 96.5% |
| Cc1cccc(N=Cc2ccccc2O)c1C | 108% | 97.7% | 97.3% | 90.5% | – | 103% | 95.2% | – | 106% | 94.6% |
| CC(=O)Nc1ccc(S(=O)(=O)c2ccnc3cc(Cl)ccc23)cc1 | 63.8% | 93.7% | 76.5% | 102% | – | 71.8% | 77.7% | – | 78.1% | 96% |
| CC(C)(O)CCl | 102% | – | 110% | 102% | 103% | 104% | 102% | 104% | 110% | 102% |
| O=C(CCCSc1nc(-c2ccc(Cl)cc2)cc(-c2ccc(Cl)cc2)n1)NO | 17.6% | – | 13.7% | 17.7% | 17.2% | -31.7% (active) | -10.7% (active) | -2.15% (active) | 25% | 21% |
| COc1ccc(/C=c2\sc3n(c2=O)C(c2cc(OC)c(OC)c(OC)c2)C=C(c2ccc(OC)c(OC)c2)N=3)cc1OC (stereo unspecified) | 90.3% | – | 76.2% | 89.9% | 98.9% | 83.4% | 85.6% | 93.8% | 104% | 86.6% |
| CC(=O)Nc1cc2c(cc1Cl)Cc1cc(Cl)ccc1-2 | 85.9% | 99.4% | 64.1% | – | 89.1% | – | – | 89.7% | 104% | 86.1% |
| N=C1S/C(=C/c2ccc(-c3ccc4c(c3)C(=O)NC4=O)o2)C(=O)N1c1ccc(Br)cc1 | 47.1% | 21.9% | -3.31% (active) | 106% | – | 65.5% | 31.8% | – | -19.1% (active) | -2.15% (active) |
| CC[N+](CC)=c1ccc2nc3c(cc(NCc4ccccc4)c4ccccc43)oc-2c1 | -45.8% (active) | -62.9% (active) | – | -79.7% (active) | -95% (active) | -97.4% (active) | -73% (active) | -64.2% (active) | – | -19% (active) |
| Cc1c(C(N)=O)sc2c1c(=O)n(Cc1ccccc1)c1nnc(-c3ccc(Br)cc3)n21 | 25.3% | 28.6% | – | 51.8% | 11.5% | -38.2% (active) | 6.17% (active) | 5.15% (active) | 46.2% | 37.2% |
| C=CCn1c(SCC(=O)Nc2ccc(C(=O)/C=C/c3ccc(Cl)cc3)cc2)nnc1-c1cc(-c2ccccc2)nc2ccccc12 | 8.31% (active) | – | 59.8% | 66.9% | 48.1% | 87.1% | 59.9% | -82.4% (active) | 99.7% | 70.4% |
